Screens: PubChem, several laboratories
In the library only some 7% were active in any assay of this set; here they are far more common.
rCAG binder – binders of r(CAG) RNA repeats, primary screen, biochemical, fluorescence; r(CAG) RNA repeat, TO-PRO-1 dye displacement fluorescence; inhibition, % at 3 µM; 1.3% of 370,000 active; AID 651821, 2012;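 active means inhibition above the plate cutoff, the mean of all test compounds on that plate plus 3 SD, cut at about 35% in these data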;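 further: 0% = DMSO alone and 100% = 100 µM mitoxantrone as full dye displacement; higher means more dye released from RNA so lower well fluorescence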
KLK7 zymogen act – proKLK7 zymogen activators, primary screen, biochemical, fluorescence intensity; Kallikrein-7 (Homo sapiens), P49862; purified proKLK7, EDANS-DABCYL substrate fluorescence; 100% is mature enzyme control, 0% vehicle; activation, % at 7 µM; 0.9% of 370,000 active; AID 652039, 2013;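 active means activation above the mean of all tested compounds plus 3 SD, computed per campaign excluding outliers beyond control limits, cut at about 13% in these data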
NR3A LBD binder – binders of NR3A ligand-binding domain, primary screen, biophysical, differential scanning fluorimetry, uHTS; Glutamate receptor ionotropic, NMDA 3A (GRIN3A) ligand-binding domain; NR3A LBD differential scanning fluorimetry, Tm shift; 0% = protein alone, 100% = glycine-bound protein; Tm shift relative to glycine control, % at 25 µM; 2.5% of 340,000 active;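 active means melting temperature shift of at least 10% of the positive control shift, at one fixed dose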
ADAM10 inh – human ADAM10 inhibitors, primary screen, biochemical, QFRET, HTS; inhibition, % at 7 µM; recombinant ADAM10, EDANS/DABCYL FRET peptide cleavage, 3 h; AID 720582, 2013; 0.62% of 370,000 active;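 active means inhibition above a per-campaign cutoff equal to the mean of compounds falling between control-based bounds plus 3 SD, cut at about 20% in these data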;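 further: 0% = DMSO wells while the 100% control is not disclosed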
AHR act – AHR activators, primary screen, cell-based, luminescence, luciferase reporter, human; AHR-responsive luciferase reporter cells; Aryl hydrocarbon receptor (Homo sapiens), P35869; 2.5% of 320,000 active; activation, % at 5 µM; in the data active means activation above about 47%;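 further: 0% = vehicle wells and 100% = reference agonist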
ADAM17 inh – ADAM17 inhibitors, primary screen, biochemical, QFRET | inhibition, % at 6.95 µM | recombinant ADAM17, EDANS/DABCYL FRET peptide cleavage | 0.83% of 370,000 active;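 active means inhibition above the mean of compounds lying between control limits plus 3 SD, set per campaign, cut at about 8.5% in these data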;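 further: 0% = DMSO-only wells as the low control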
AHR act cf – AHR activators, confirmation, cell-based, luminescence, luciferase reporter, human; shares compounds with AHR act; 87% of 2,300 active; human cells, AHR-responsive luciferase reporter; activation, % at 9 µM; in the data active means activation above about 49%;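 further: HepG2 hepatoma cells carrying a DRE-driven firefly luciferase reporter; 0% = vehicle wells and 100% = reference agonist wells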
PXR counter – human PXR activators, counter-screen for AHR activator project, cell-based, luciferase luminescence; shares compounds with AHR act; AID 434939, 2010; cell-based PXR reporter; activation, % at 11.6 µM; 88% of 2,300 active; in the data active means activation above about 11%;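 further: human hepatoma DPX-2 cells expressing full-length human PXR; 0% = DMSO and 100% = reference agonist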
Target sequence (O75469 whole entry, looked up): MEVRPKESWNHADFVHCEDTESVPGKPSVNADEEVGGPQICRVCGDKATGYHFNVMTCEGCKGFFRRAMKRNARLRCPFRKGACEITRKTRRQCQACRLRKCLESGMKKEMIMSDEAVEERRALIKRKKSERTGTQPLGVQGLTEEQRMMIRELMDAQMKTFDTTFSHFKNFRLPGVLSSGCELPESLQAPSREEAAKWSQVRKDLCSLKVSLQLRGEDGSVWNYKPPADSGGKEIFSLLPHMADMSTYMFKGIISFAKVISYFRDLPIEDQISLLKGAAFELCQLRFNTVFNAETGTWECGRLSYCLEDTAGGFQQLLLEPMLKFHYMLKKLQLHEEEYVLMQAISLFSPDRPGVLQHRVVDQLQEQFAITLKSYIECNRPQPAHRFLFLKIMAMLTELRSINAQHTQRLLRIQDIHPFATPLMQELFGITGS
* hit, by the source's call.

For COC(=O)c1cc2c(c3c4cc(OC)ccc4n(S(=O)(=O)c4ccc(OC)cc4)c13)C(=O)N(Cc1ccco1)C2 the results were rCAG binder 21, KLK7 zymogen act -15, ADAM10 inh -18 and ADAM17 inh -6.
O=[N+]([O-])c1cccc2ccc(/C=C/c3cccc(Br)c3)nc12 was read as rCAG binder 18, KLK7 zymogen act 0, NR3A LBD binder 23*, ADAM10 inh 8, AHR act 175*, ADAM17 inh 7, AHR act cf 121* and PXR counter 25*.
CCC(=O)Nc1nc(-c2ccccc2)ns1 was read as rCAG binder 4, KLK7 zymogen act 0, NR3A LBD binder -1, ADAM10 inh 1, AHR act 102*, ADAM17 inh 2, AHR act cf 84* and PXR counter 32*.
[O-][n+]1c2ccccc2c2n1CCN1CCOC21c1ccc(Cl)cc1 (stereo not given) was read as rCAG binder -2, KLK7 zymogen act 2, NR3A LBD binder -1, ADAM10 inh -147, AHR act 80*, ADAM17 inh -44, AHR act cf 118* and PXR counter 65*.
`c1ccc2c(c1)CCN(c1nc3ccccc3n3cnnc13)C2` gave rCAG binder 4, KLK7 zymogen act 0, NR3A LBD binder -5, ADAM10 inh -30, AHR act 86*, ADAM17 inh -6, AHR act cf 66* and PXR counter 19*.
`CCc1ccc2oc(-c3cc(N)cc(C)c3O)nc2c1` gave rCAG binder 8, KLK7 zymogen act -1, NR3A LBD binder -13, ADAM10 inh 7, AHR act 114*, ADAM17 inh -3, AHR act cf 117* and PXR counter 12*.
For COc1ccc(OC)c(NC(=O)[C@H]2CC=CC[C@H]2C(=O)O)c1 the results were rCAG binder 2, KLK7 zymogen act 0, NR3A LBD binder -1, ADAM10 inh 11, AHR act 0 and ADAM17 inh 1.
Screening COc1ccc(N2C(=O)c3ccccc3NC2c2ccc(NC(C)=O)cc2)c(OC)c1 (stereo not given) returned rCAG binder 0, KLK7 zymogen act 4, NR3A LBD binder 0, ADAM10 inh -94, AHR act 1 and ADAM17 inh -33.
COc1cc(/C=C2\SC(=S)N(NS(=O)(=O)c3ccccc3)C2=O)ccc1O was read as rCAG binder 19, KLK7 zymogen act 0, NR3A LBD binder -3, ADAM10 inh -4, AHR act -1 and ADAM17 inh -2.
Screening O=C(CNC(=O)c1ccccc1)N/N=C/c1cn[nH]c1-c1ccccc1 returned rCAG binder 0, KLK7 zymogen act 0, NR3A LBD binder 0, ADAM10 inh -12, AHR act 146*, ADAM17 inh -4, AHR act cf 92* and PXR counter 20*.
Screening O=C(NC1CCCCN(Cc2ccc(Cl)cc2)C1=O)c1ccccc1-c1ccc(Cl)c(Cl)c1 (stereo not given) returned rCAG binder 2, KLK7 zymogen act 0, ADAM10 inh 4 and ADAM17 inh 2.
`CC(=O)Nc1cccc(-c2ccnc3c2CC(C(=O)Nc2ccc(Cl)cc2)O3)c1` (stereo not given) gave rCAG binder 0, KLK7 zymogen act 0, ADAM10 inh 16 and ADAM17 inh 6.
COc1ccc(C)cc1NC(=O)C(OC(=O)CNC(=O)c1ccc(Oc2ccccc2)cc1)c1ccccc1 (stereo not given) was read as rCAG binder 11, KLK7 zymogen act 0, NR3A LBD binder 7, ADAM10 inh 0, AHR act 95*, ADAM17 inh 2, AHR act cf 71* and PXR counter 20*.
`O=[N+]([O-])c1cccc2ccc(/C=C/c3ccc(C(F)(F)F)cc3)nc12` gave rCAG binder 8, KLK7 zymogen act 0, NR3A LBD binder 17*, ADAM10 inh 5, AHR act 82*, ADAM17 inh 1, AHR act cf 96* and PXR counter 15*.
`NC(=S)N/N=C/c1ccc(-c2ccc([N+](=O)[O-])cc2)o1` gave rCAG binder 19, KLK7 zymogen act 0, NR3A LBD binder 2, ADAM10 inh -8, AHR act 92*, ADAM17 inh 2, AHR act cf 118* and PXR counter 14*.
Screening COc1cccc(NC(=O)C(c2ccccc2)N2CCN(CC(=O)N3CCOCC3)CC2)c1 (stereo not given) returned rCAG binder 3, KLK7 zymogen act 0, NR3A LBD binder -1, ADAM10 inh -8, AHR act 18 and ADAM17 inh -1.
`COc1cc(/C=C(\C#N)c2nc3ccccc3[nH]2)ccc1OC(=O)c1ccco1` gave rCAG binder 21, KLK7 zymogen act -5, NR3A LBD binder 9, ADAM10 inh -179, AHR act 100*, ADAM17 inh -42, AHR act cf 29 and PXR counter 14*.
Screening Cc1ccc2[nH]c(=O)c3cc(C(=O)NCCC(C)C)sc3c2c1 returned rCAG binder 4, KLK7 zymogen act -2, NR3A LBD binder 2, ADAM10 inh -37 and ADAM17 inh -21.
Screening O=C1[C@H](Cc2ccccc2)NCCCC[C@@H](c2ccc(Cl)cc2)N1Cc1ccc(Cl)cc1 returned rCAG binder 3, KLK7 zymogen act 0, NR3A LBD binder -19, ADAM10 inh 8 and ADAM17 inh 3.
For Cc1cccc(OCC(=O)N/N=C/CC(C)c2ccccc2)c1C (stereo not given) the results were rCAG binder 0, KLK7 zymogen act 0, NR3A LBD binder -6, ADAM10 inh -6, AHR act 5 and ADAM17 inh 1.
`COCCCNC(=O)C[C@@H]1C[C@@]2(C(=O)OC)CC(C)(C)CC=C2N(Cc2cccc3ccccc23)C1=O` gave rCAG binder 3, KLK7 zymogen act 0, ADAM10 inh 4 and ADAM17 inh 1.
`Sc1oc(-c2ccccc2)cc1C=Nc1ccccc1` gave rCAG binder 14, KLK7 zymogen act 0, NR3A LBD binder 14*, ADAM10 inh 11, AHR act 79*, ADAM17 inh -4, AHR act cf 39 and PXR counter 20*.
Screening O=C(NC(=S)Nc1ccccc1N1CCCCC1)c1ccccc1 returned rCAG binder 0, KLK7 zymogen act 0, NR3A LBD binder -2, ADAM10 inh 2, AHR act 33 and ADAM17 inh 2.
